TDP1 cell noCPT: qHTS for Inhibitors of human tyrosyl-DNA phosphodiesterase 1 (TDP1): qHTS in cells in absence of CPT | Potency, µM (doses to about 46.2 µM), for inactives: at the highest dose activity change, negative = growth inhibition, usual class: inhibitors | AID 686978, 2013 | hit rate 15% among 420,000 | DT40 Tdp1-/- hTDP1 cells, no CPT, ATP luminescence, 48 h; note: potency is the fitted concentration of half-maximal effect; nearly all actives have a fitted effect of over 55% in size
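No-CPT arm: Tdp1-/-;hTDP1 DT40 cells (400/well) plus compounds, incubated ≥48 hr at 37 °C. Readout CellTiter-Glo luminescence.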
Six1-Eya2 blk: Six1/Eya2 interaction inhibition; AID 651725; AlphaScreen GST-Six1/His-Eya2 binding, biochemical; active compounds read low; hit rate 0.56% among 360,000; activity change, % (concentration not given with the values); Q15475+O00167; in the data active = activity change below about -65%; inconclusive = mostly about -30% to -63%
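Compounds are tested against tagged Six1 and Eya2 proteins bridged by glutathione donor and nickel acceptor beads; after a one-hour incubation at 37 °C without light, AlphaScreen emission is recorded.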
DT40 TDP1 CPT: growth inhibition of DT40 Tdp1-/-;hTDP1 cells with camptothecin (screen for TDP1 inhibitors); chicken DT40 Tdp1-/-;hTDP1 cells + 20 nM CPT, ATP luminescence, 48 h; Potency, µM (top dose mostly 46.2 µM), inactives show at the highest dose activity change, negative = growth inhibition, hits mostly inhibitors; hit rate 12% among 420,000; AID 686979; note: potency is the fitted concentration of half-maximal effect; nearly all actives have a fitted effect of over 55% in size
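Cell growth measured by CellTiter-Glo luminescence after a minimum 48 h, 37 C compound exposure with 20 nM CPT in Tdp1-knockout DT40 cells stably expressing hTDP1, seeded 400/well; qHTS titration format.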
IL1B secr inh: inhibitors of inflammasome signaling (IL-1 beta secretion); THP-1 LPS/ATP IL-1B secretion, AlphaLISA, 16 h; active compounds read low; activity change, % at 57.5 µM; hit rate 4.7% among 360,000; AID 743279; in the data active = activity change below about -50%; inconclusive = mostly about -30% to -49%
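Secreted IL-1B measured by AlphaLISA bead assay after 16 h compound exposure of THP-1 cells; compounds (final up to 57.5 uM) added 1 h before LPS (250 ng/mL) and ATP (1.25 mM) stimulation; lower signal means less secretion.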
CtBP-E1A inh: blocks the CtBP interaction with E1A. AlphaScreen GST-E1A/His-CtBP binding, 1536-well; active compounds read low. activity change, % (test concentration not listed). hit rate 0.49% among 340,000; in the data active = activity change below about -65%; inconclusive = mostly about -30% to -63%
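Protein mix (5X: 125 nM each GST-E1A, His-CtBP) was incubated with pinned compound 2 h at 37 deg C in dark, in 50 mM Tris pH 8.0 buffer with 300 mM NaCl. Glutathione donor and nickel acceptor beads followed; AlphaScreen signal read after 1 h.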
TDP1 inh: blocks human tyrosyl-DNA phosphodiesterase 1 | Q9NUW8 | recombinant TDP1, AlphaScreen DNA substrate cleavage | Potency, µM (top dose mostly 130 µM), for inactives: at the highest dose activity change, negative = inhibition, usual class: inhibitors | hit rate 0.28% among 350,000 | AID 485290; note: potency is the fitted concentration of half-maximal effect; nearly all actives have a fitted effect of over 40% in size
Target sequence (Q9NUW8 whole entry, looked up): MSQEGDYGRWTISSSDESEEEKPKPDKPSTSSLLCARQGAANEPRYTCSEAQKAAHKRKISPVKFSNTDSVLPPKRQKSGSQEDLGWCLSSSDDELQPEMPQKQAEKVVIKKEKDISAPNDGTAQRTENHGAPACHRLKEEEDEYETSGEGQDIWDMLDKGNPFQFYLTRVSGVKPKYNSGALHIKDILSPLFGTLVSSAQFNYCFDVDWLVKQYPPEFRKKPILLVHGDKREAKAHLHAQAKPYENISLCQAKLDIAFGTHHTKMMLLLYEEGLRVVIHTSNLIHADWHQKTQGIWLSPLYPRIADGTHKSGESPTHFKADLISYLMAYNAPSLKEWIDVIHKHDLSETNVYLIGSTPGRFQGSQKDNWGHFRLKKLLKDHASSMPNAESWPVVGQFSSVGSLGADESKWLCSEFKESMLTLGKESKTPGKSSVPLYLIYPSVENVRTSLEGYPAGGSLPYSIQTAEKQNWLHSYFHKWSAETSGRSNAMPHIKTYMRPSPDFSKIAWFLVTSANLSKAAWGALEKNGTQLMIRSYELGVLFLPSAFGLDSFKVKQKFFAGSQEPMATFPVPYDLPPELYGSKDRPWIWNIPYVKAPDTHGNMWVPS
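AlphaScreen read-out: signal falls as enzyme removes the 3' tyrosine-FITC from a 5'-biotinylated DNA oligo (15 nM, 5 min, RT). Enzyme was E. coli-made recombinant Tdp1 at 1 nM, exposed to compound for 15 min beforehand; beads 10 ug/ml, 10 min.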
* hit, by the source's call; ? = inconclusive; nt = no result shown; [ ] = remark or other dose. A selection: hits, their analogues and other compounds. The true share with any hit is near 18%. Unless noted, calls come from the whole dose curve; as a rule, active = well fitted curve in the direction sought with a large enough effect; inconclusive = small, poorly fitted or top-dose-only effect, or another doubt; inactive = no such curve, though single readings can be large; an effect the other way counts as inactive or inconclusive. % is set by controls: 0 for no effect and ±100 for the full control effect.

SMILES | TDP1 cell noCPT | Six1-Eya2 blk | DT40 TDP1 CPT | IL1B secr inh | CtBP-E1A inh | TDP1 inh
COc1ccccc1-c1cc(NCc2ccccc2)ncn1 | 5.8µM* | nt | 6.5µM* | nt | nt | nt
O=C(O)c1ccc(-n2cccn2)c([N+](=O)[O-])c1 | -10% | 10 | 9% | -2 | 0 | 1%
COc1ccc(OCC(=O)N2CCN(c3nnc(-c4ccc(C)cc4)c4ccccc34)CC2)cc1 | 16µM* | -3 | 16µM* | -84* | -1 | nt
CC1OC23CCCCC2C(C#N)(C(=N)O3)C1(C#N)C#N (configuration not stated) | ? | 6 | ? | ? | 0 | 5%
CC1=C(c2cccc(Cl)c2)S(=O)(=O)NC1=NCc1ccccc1C | ? | nt | ? | nt | nt | 3%
CCCCN(C(=O)C1CCC(CNS(=O)(=O)c2cccc3nsnc23)CC1)c1ccccc1 (configuration not stated) | 21µM* | nt | ? | nt | nt | 10%
Cc1ccc(-c2c(C(=O)N3CCN(c4cccc(C)c4)C(C)C3)oc(=O)c3ccccc23)cc1 (configuration not stated) | ? | nt | 15µM* | nt | nt | 2%
Cc1ccc(S(=O)(=O)C(CNC(=O)COc2ccc(Cl)cc2)c2ccco2)cc1 (configuration not stated) | ? | nt | 23µM* | nt | nt | 8%
CC(C)(C)c1ccc(C(=O)N/C(=C/c2cccs2)C(=O)NCc2ccco2)cc1 | ? | -9 | ? | -68* | 3 | 5%
CCCS(=O)(=O)c1nc(S(=O)(=O)c2ccc(C)cc2)c(N2CCCC2)s1 | ? | 4 | ? | -11 | 7 | 6%
CC1=C(C(=O)OCc2ccccc2)C(c2cccc(Cl)c2Cl)CC(=O)N1 (configuration not stated) | -29% | nt | ? | nt | nt | 2%
CCCCCNC(=O)C(c1ccc(OC)cc1)n1c(=O)c(-c2ccco2)nc2ccccc21 (configuration not stated) | 12µM* | 0 | 16µM* | 0 | 14 | nt
COc1cc(/C=C/C(=O)O)cc(S(=O)(=O)NCCCO)c1OC | 1% | 2 | -7% | 8 | -1 | -1%
Cc1ccccc1NC(=O)Nc1cc(-c2ccccc2)nn1C | -28% | 4 | -5% | 2 | 1 | nt
CC(C)C(=O)Nc1ccc(-c2nc3cccnc3o2)cc1 | -12% | -15 | 10% | -18 | -16 | -2%
CCOC(=O)c1ccccc1NC(=O)Cn1c(=O)n(Cc2nc(-c3ccccc3)no2)c(=O)c2ccccc21 | -29% | nt | -26% | nt | nt | 3%
CCN(CC)S(=O)(=O)c1ccc2c(c1)nc(SCC(N)=O)n2-c1ccc(OC)cc1 | ? | 5 | -28% | -29 | -1 | 6%
COc1ccccc1N1CCN(C(c2cccs2)C(C)NC(=O)C(=O)N2CCOCC2)CC1 (configuration not stated) | 16% | 0 | -4% | 2 | -4 | 5%
OC[C@H]1OC(O)[C@@H](O)[C@@H](O)[C@@H]1O (some centres not stated) | 29% | 5 | 9% | 14 | 2 | 2%
Cc1ccc([C@H]2C[C@@H](n3cc(COC(=O)c4ccccc4)nn3)[C@H](O)CN2C(=O)c2cccs2)cc1 | ? | -1 | -18% | 19 | -17 | nt
Cc1noc(C)c1-c1cncnc1NC1CC1 | -6% | nt | -1% | nt | nt | 28µM*
O=S(=O)(Nc1cccnc1)c1ccc(Br)c2ccccc12 | -24% | -3 | -14% | 15 | nt | 3%
O=C(Nc1nnc(-c2ccc3c(c2)CCCC3)o1)c1ccc(Cl)cc1Cl | ? | -10 | 13µM* | 0 | -6 | 12%
Cc1noc(C)c1NC(=O)N(C)C[C@H]1OCc2cnnn2CCCC(=O)N([C@H](C)CO)C[C@@H]1C | -4% | -2 | -1% | 1 | 3 | nt
CC(CCc1ccccn1)C(=O)C(C)CCc1ccccn1 (configuration not stated) | ? | 4 | ? | 0 | 3 | nt
SMILES | TDP1 cell noCPT | Six1-Eya2 blk | DT40 TDP1 CPT | IL1B secr inh | CtBP-E1A inh | TDP1 inh
NC(=O)c1ccc(N=C2C(=O)Nc3ccc([N+](=O)[O-])cc32)cc1 | ? | -9 | -10% | 31 | nt | 8%
Cc1ccc(NC(=O)C(OC(=O)c2cc(C)oc2C)c2ccccc2)cc1 (configuration not stated) | ? | -4 | -2% | -11 | -3 | 0%
C=CCNC(=O)Nc1ccc(Br)cc1Cl | ? | 0 | -28% | -2 | nt | 3%
COc1cc(NC(=O)c2ccc(S(=O)(=O)N(C)c3ccccc3OC)cc2)cc(OC)c1 | 21µM* | -30 | 18µM* | -3 | -8 | 1%
Cc1cc(C)c(NC(=O)CNC(=O)c2ccccc2SCC(=O)N2CCCC2)c(C)c1 | 4% | 7 | 1% | -14 | -1 | 1%
O=C(NCCc1ccc(Cl)cc1)c1ccc2c(c1)N(Cc1ccccc1)CCS2 | ? | nt | 16µM* | nt | nt | -4%
COc1ccc(C2=NS(=O)(=O)N(C)C(C(=O)Nc3ccc4c(c3)OCO4)=C2)cc1OC | 16µM* | -20 | 16µM* | 8 | -27 | nt
O=C(NCc1ccccc1C(F)(F)F)C1CC(c2ccc(C(F)(F)F)cc2)=NO1 (configuration not stated) | ? | 10 | ? | -6 | 3 | -2%
O=C(CNCCc1ccccc1)Nc1ccc(C(=O)N2CCCCC2)cc1 | -20% | 3 | ? | -2 | 1 | 0%
C(=NNC1=NCCN1)c1ccnc2ccccc12 | ? | -5 | -4% | -103* | 9 | nt
CC1CCC(C(C)C)C(OC(=O)COC(=O)c2cc(O)ccc2N)C1 (configuration not stated) | ? | -9 | ? | -80* | -9 | 8%
CC(C)CN1CCC(=O)N([C@H](CO)c2ccccc2)CC1 | 7% | 3 | -6% | 10 | 4 | nt
CCCCn1c(-c2cccc(Br)c2)nc2cc3[nH]c(=O)c(C(C)C)nc3cc21 | 26µM* | -4 | 18µM* | -52* | 5 | nt
Cc1cc2c(c(C)c1CCO[C@@H]1O[C@H](CO)[C@@H](O)[C@H](O)[C@H]1O)C(=O)[C@@H](C)[C@@H]2O | 5.2µM* | 2 | 2.9µM* | -8 | nt | 0%
CCCCN1CC(COCc2ccccc2)Oc2cccc(Oc3ccc(C)cc3)c2S1(=O)=O (configuration not stated) | 7.3µM* | 5 | 8.2µM* | 16 | 3 | nt
CCN(c1ccccc1)S(=O)(=O)c1ccc(OCc2c(C)noc2C)cc1 | -10% | 7 | -15% | 20 | 4 | 0%

Compound activity deposited in PubChem by National Center for Advancing Translational Sciences (NCATS).
